According to PubChem BioAssay AID504332 (National Center for Advancing Translational Sciences (NCATS), 2011):
Screen size: about 350,000 compounds; about 31,000 (8.9%) were called active. Inconclusive results (about 15%) are left out. This excerpt belongs to a sample that is enriched for actives. A number with no mark means an inactive call. The call rests on the fitted dose curve; in most records, active means well fitted inhibition curve with a large enough effect; inconclusive means small, poorly fitted or top-dose-only effect; inactive means no such curve, though single readings can be large or run the other way.

target: Histone-lysine N-methyltransferase EHMT2 (Homo sapiens) (UniProt Q96KQ7); assay: qHTS Assay for Inhibitors of Histone Lysine Methyltransferase G9a; details: G9a H3K9 monomethylation, AlphaScreen, 2 h; series mostly up to 59 µM; activity, negative = inhibition: at the top concentration; further: nearly all actives have a fitted effect of over 75% in size
Sequence (Q96KQ7 913-1193 limits assumed): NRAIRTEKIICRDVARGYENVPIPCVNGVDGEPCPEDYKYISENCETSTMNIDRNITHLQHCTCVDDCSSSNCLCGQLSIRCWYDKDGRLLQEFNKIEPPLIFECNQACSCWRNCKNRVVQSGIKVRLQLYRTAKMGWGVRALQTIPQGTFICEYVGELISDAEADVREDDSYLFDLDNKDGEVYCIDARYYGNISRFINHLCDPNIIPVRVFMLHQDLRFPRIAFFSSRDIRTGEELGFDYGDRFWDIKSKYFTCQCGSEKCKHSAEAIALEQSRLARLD
In short: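 AlphaScreen read-out: biotin-H3K9 peptide (500 nM) methylation by 20 nM enzyme with 20 uM SAM, 2 h at room temperature after 15 min compound preincubation; anti-monomethyl H3K9 antibody plus donor/acceptor beads, 10 min dark.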
On the % scale 0 is the no-effect control and ±100 the full control effect; potency means the concentration at half of the fitted maximal effect.

Row | Compound | Potency | activity, negative = inhibition
1 | CC(=O)NC(Cc1ccccc1)C(=O)NC1CCN(c2ncccc2[N+](=O)[O-])CC1 (stereo not given) | – | 12.9% [at 102 µM]
2 | CN(C(=O)CSc1nnnn1-c1ccccc1)C1CCCCC1 | – | 3.58% [at 102 µM]
3 | Cc1ccc2nc(SCC(=O)NC3CCCC3)[nH]c2c1 | – | 12.5% [at 102 µM]
4 | NS(=O)(=O)c1ccc(NC(=O)C(=O)Nc2ccc3nc4n(c(=O)c3c2)CCCCC4)cc1 | – | -25.2%
5 | O=C(NCc1ccc(Cl)cc1)c1ccc2c(c1)nnn2C1CCCC1 | – | -6.56%
6 | Cc1ccc(Cl)cc1N(C)C(=O)Cn1nc(Cc2cccnc2)c2ccccc2c1=O | – | -0.885%
7 | COc1cccc(NC(=O)CN(C)C(=O)c2cc(C3CC3)nn2-c2ccccc2)c1 | – | 1.72% [at 2.33 µM]
8 | COc1ccc(-c2noc(CSc3nc4ccc(C)cc4[nH]3)n2)cc1 | – | 4.71%
9 | COc1ccccc1CNC(=O)C(=O)NCC(c1cccs1)S(=O)(=O)c1cccs1 (stereo not given) | – | 11.3%
10 | Cc1sc(C2C(C#N)=C(N)N(c3cccc(Cl)c3)C3=C2C(=O)CCC3)cc1CN1CCOCC1 (stereo not given) | 15.8 µM (active) | –
11 | Cc1nnnn1/C(=C\c1ccccc1)C(=O)OCC(=O)N1CC2(C)CC1CC(C)(C)C2 (stereo not given) | – | -22.1%
12 | CCCCCn1c(SCCC(C)C)nc2c1c(=O)[nH]c(=O)n2C | 10 µM (active) | –
13 | CCc1ccc(/C=C2\SC(N3CCOCC3)=NC2=O)cc1 | 50.1 µM (active) | –
14 | CCOc1ccc(CCNC(=O)Cn2nc(CC)n3c(cc4sc(CC)cc43)c2=O)cc1OCC | – | -35.1%
15 | O=C(CSc1nc(Nc2ccccc2)nc(N2CCOCC2)n1)Nc1cc(Cl)ccc1O | 50.1 µM (active) | –
16 | COc1ccc([N+](=O)[O-])cc1-c1nc2ccccc2nc1-c1ccccc1 | – | 7.8% [at 0.501 µM]
17 | COCCn1c(C)cc(C(=O)CSc2nnc(C3CC3)n2C2CC2)c1C | – | -12.5% [at 12.7 µM]
18 | COc1ncnc2c1N=C1CC(C)(C)CC(N)=C1S2 | 3.16 µM (active) | –
19 | Cc1ccc(C(C)(C)C)c(OCCCCN2CCCC2)c1 | 8.91 µM (active) | –
20 | Cc1ccc(C)c(Oc2c(C(F)(F)F)oc3c(CN4CCN(C)CC4)c(O)ccc3c2=O)c1 | – | -27.1%
21 | Cc1cc(C)n(CCNS(=O)(=O)c2ccc(Cl)cc2)n1 | – | -7.54% [at 0.501 µM]
22 | Cc1cccc(N2CCN(C(=O)c3cnc(N4CCCC4)nc3C)CC2)c1C | – | 5.62% [at 12.7 µM]
23 | O=C(CCCCn1c(=O)c2ccccc2n(CC(=O)Nc2cccc(C(F)(F)F)c2)c1=O)NCc1ccc2c(c1)OCO2 | – | -4.83%
24 | Cc1csc(NC(=O)NC2(C(F)(F)F)Oc3ccccc3O2)n1 | 2 µM (active) | –
25 | COc1ccc(C(=O)Nc2cccc(C(=O)OCc3cc(=O)n4c5c(sc4n3)CCCC5)c2)cc1 | – | 9.1%

Row | Compound | Potency | activity, negative = inhibition
26 | CC1CC(C)CN(c2ccc(S(=O)(=O)N3CCOCC3)cc2)C1 (stereo not given) | – | -7.51% [at 12.7 µM]
27 | Cc1cc(C(=O)N/N=C/c2ccc(N3CCOCC3)cc2)c(C)o1 | – | -36.2% [at 102 µM]
28 | CCn1cc(C(=O)NCCc2ccccc2)c(=O)c2cc(S(=O)(=O)N3CCCCCC3)ccc21 | – | -10.9%
29 | O=C(CSc1ncn[nH]1)Nc1nsc(-c2ccccc2)n1 | – | 2.39%
30 | Cc1ccc(C2=CSC3=NS(=O)(=O)CCN23)cc1C | – | -0.694%
31 | CCN(CC)CCCNC(=O)c1cc(-c2cccc(Cl)c2)on1 | – | -3.23% [at 102 µM]
32 | CC(C)C(=O)Nc1nnc(SCC(=O)N2C(C)CCCC2C)s1 (stereo not given) | 79.4 µM (active) | –
33 | Cc1ccc(C(=O)CN2C(=O)NC3(CCOc4ccccc43)C2=O)s1 (stereo not given) | – | -5.02% [at 2.33 µM]
34 | O=C(c1cc(-c2ccc(Cl)s2)nc2ccccc12)N1CCOCC1 | – | 17% [at 12.7 µM]
35 | O=Cc1c(Nc2ccccc2Cl)nc2ccccn2c1=O | – | 5.69% [at 0.501 µM]
36 | O=C1CC[C@H](O)CCN1[C@H](CSc1ccc(Br)cc1)Cc1ccccc1 | – | 11.1% [at 2.33 µM]
37 | O=C(CSc1nnc(-c2ccc(NS(=O)(=O)c3ccccc3)cc2)o1)NCC1CCCO1 (stereo not given) | – | 4.29% [at 102 µM]
38 | CCOC(=O)Cn1c(SC)nc2sc3c(c2c1=O)CC(C)(C)OC3 | – | 8.03%
39 | c1ccc2c(c1)CCc1snnc1-2 | – | -5.46% [at 0.501 µM]
40 | COc1ccccc1NC(=O)CSc1oc(-c2ccco2)nc1S(=O)(=O)c1ccc(Br)cc1 | – | -46%
41 | O=C(NCCN1CCN(C(=O)c2cccc([N+](=O)[O-])c2)CC1)C(=O)NCc1ccc(Cl)cc1 | – | 1.83% [at 102 µM]
42 | Nc1nc(Nc2ccccc2)nc(NCCO)c1[N+](=O)[O-] | – | -30.2% [at 102 µM]
43 | O=C(CSc1nnc(-c2cccnc2)n1Cc1ccco1)c1ccc(Cl)cc1 | – | -8.68%
44 | Cc1nc2cc(C(F)(F)F)ccc2n1CCNc1nc(-c2cc(Cl)c(N)c(Cl)c2)cs1 | 39.8 µM (active) | –
45 | COC(=O)c1ccccc1NS(=O)(=O)c1ccc2c(c1)CCCN2C(C)=O | – | -5.09%
46 | Cc1cccc(C)c1N1CCN(S(=O)(=O)N2CCOCC2)CC1 | 39.8 µM (active) | –
47 | O=C1/C(=C/c2coc3ccc(O)cc3c2=O)SC(=S)N1c1ccccc1 | – | -31.3% [at 12.7 µM]
48 | O=C(NNC(=S)Nc1ccccc1)c1cccc(S(=O)(=O)N2CCOCC2)c1 | 31.6 µM (active) | –
49 | O=S(=O)(Oc1ccccc1C(=S)N1CCOCC1)c1ccc(Cl)cc1 | 31.6 µM (active) | –
50 | CN1CCN(c2nc(Nc3ccc(O)cc3)nc3ccccc23)CC1 | 25.1 µM (active) | –
